The supplement of paper PMC8728848
The full list was thinned out, with the strongest signals kept by preference.

What was measured:
Assay in all cases: glycan array binding signal (z-score within array); higher = stronger binding
Conditions in all cases: glycan notation: IUPAC condensed, linker removed
[1] = target: Neu5Ac(a2-3)Gal(b1-3)[Neu5Ac(a2-6)]GalNAc
In short: (§1)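 The Consortium for Functional Glycomics database supplied 3228 glycan arrays, of which those lacking an available protein sequence were dropped. The binding signal, a within-array Z-score, was averaged across arrays of the same protein sequence and across linkers. Negative scores can be read as non-binding.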

[2] = target: Neu5Ac(a2-3)Gal(b1-4)[Fuc(a1-3)]GlcNAc(b1-6)[Neu5Ac(a2-3)Gal(b1-3)]GalNAc
In short: as §1

[3] = target: Neu5Ac(a2-3)GalNAc(b1-4)GlcNAc
In short: as §1

[4] = target: Neu5Ac(a2-6)Gal(b1-4)GlcNAc(b1-2)Man(a1-3)[Neu5Ac(a2-6)Gal(b1-4)GlcNAc(b1-2)Man(a1-6)]Man(b1-4)GlcNAc(b1-4)[Fuc(a1-6)]GlcNAc
In short: as §1

[5] = target: Neu5Ac(a2-6)Gal(b1-4)GlcNAc(b1-3)Gal(b1-4)GlcNAc
In short: as §1

[6] = target: Neu5Ac(a2-6)Gal(b1-4)GlcNAc(b1-6)GalNAc
In short: as §1

[7] = target: Neu5Ac(a2-6)Gal(b1-4)GlcNAc(b1-6)[Gal(b1-3)]GalNAc
In short: as §1

Neu5Gc(a2-3)Gal(b1-4)Glc = target: Neu5Gc(a2-3)Gal(b1-4)Glc
In short: as §1

[8] = target: Neu5Gc(a2-6)Gal(b1-4)GlcNAc
In short: as §1

[9] = target: Neu5Gc(a2-8)Neu5Gc(a2-3)Gal(b1-4)GlcNAc(b1-3)Gal(b1-4)GlcNAc
In short: as §1

B1: LSL-150 (Laetiporus sulphureus), Q7Z8V1 (protein)
chain: MTDIYIPPEGLYFRLLGFASRQVIFARNSPSPDVGLSPVNDQATDQYFSLIYGTGEHAGLYAIKSKATGKVLFSRRPAEPYVGQIDGDGRYPDNWFKIEPGKTYLSKYFRLVQPSTGTALVSRTHLQPYFWNHPQTEVFDDQYFTFLFEDHHHHHH
- glycan array binding signal (z-score) [1]: -0.208
- glycan array binding signal (z-score) [2]: -0.203
- glycan array binding signal (z-score) [3]: -0.213
- glycan array binding signal (z-score) [4]: -0.208
- glycan array binding signal (z-score) [5]: -0.079
- glycan array binding signal (z-score) [6]: -0.203
- glycan array binding signal (z-score) [7]: -0.194
- glycan array binding signal (z-score) (Neu5Gc(a2-3)Gal(b1-4)Glc): -0.205
- glycan array binding signal (z-score) [8]: -0.206
- glycan array binding signal (z-score) [9]: -0.196
